Where “and” joins values, the source holds several entries; their conditions need not be identical. Equal values may be shown once. Screen size: about 5,500 compounds; about 2,000 (36%) were called active. Not shown: some 18% with an inconclusive outcome. Cut-off read from the data, not from the text of the source: active = normalized growth mostly below about 0.91 (no sharp cut-off); inconclusive = no clear call, values can overlap the other calls; inactive = mostly above about 0.92. The list shows a part of the results.
Assay: chemical genetic growth profiling, strain panel (AID 1159580);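 note: tested at 20 µM; growth read once vehicle control cultures reached saturation at 30 °C; 1 = growth at the plate median or of vehicle wells; lower values mean less growth of the strain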
Settings: S. cerevisiae deletion strains, growth OD

Measured: normalized growth

Cc1cc(O)c(C)c(O)c1C(=O)O
inactive: locus YAL021C, strain ccr4, hits give low values 0.989 | locus YAL026C, strain drs2, hits give low values 0.979 | locus YAL030W, strain snc1, hits give low values 0.999 | locus YBL061C, strain skt5, hits give low values 0.989 | locus YBR009C, strain hhf1, hits give low values 0.97 | locus YBR021W, strain FUR4, hits give low values 0.986 | locus YBR023C, strain chs3, hits give low values 0.981 | locus YBR171W, strain sec66, hits give low values 0.99 | locus YBR229C, strain ROT2, hits give low values 0.993 | locus YBR231C, strain swc5, hits give low values 0.992 | locus YBR279W, strain paf1, hits give low values 0.984 | locus YCL011C, strain gbp2, hits give low values 0.991 | locus YCL016C, strain dcc1, hits give low values 0.99 | locus YCL029C, strain bik1, hits give low values 0.976 | locus YCL061C, strain MRC1, hits give low values 1.01 | locus YCL069W, strain vba3, hits give low values 0.995 | locus YCR088W, strain abp1, hits give low values 0.988 | locus YDL005C, strain med2, hits give low values 0.984 | locus YDL035C, strain GPR1, hits give low values 1.03 | locus YDL040C, strain nat1, hits give low values 0.99 | locus YDL074C, strain BRE1, hits give low values 1.06 | locus YDL101C, strain DUN1, hits give low values 0.986 | locus YDL134C, strain PPH21, hits give low values 0.978 | locus YDL185W, strain tfp1, hits give low values 0.964 | locus YDL192W, strain arf1, hits give low values 0.997 | locus YDR001C, strain nth1, hits give low values 0.981 | locus YDR069C, strain doa4, hits give low values 0.956 | locus YDR101C, strain arx1, hits give low values 1.04 | locus YDR137W, strain rgp1, hits give low values 0.899 | locus YDR159W, strain sac3, hits give low values 0.983 | locus YDR162C, strain NBP2, hits give low values 1.03 | locus YDR195W, strain ref2 0.977 | locus YDR297W, strain sur2, hits give low values 0.986 | locus YDR318W, strain mcm21, hits give low values 0.979 | locus YDR334W, strain swr1, hits give low values 0.975 | locus YDR335W, strain msn5, hits give low values 0.985 | locus YDR388W, hits give low values 1 | locus YDR392W, strain spt3, hits give low values 0.931 | locus YDR502C, strain sam2, hits give low values 0.98 | locus YEL003W, strain gim4, hits give low values 0.978 | locus YEL037C, strain rad23, hits give low values 0.976 | locus YEL061C, strain CIN8 (second series), hits give low values 0.979 | locus YEL061C, strain CIN8, hits give low values 1 | locus YER015W, strain faa2, hits give low values 0.987 | locus YER016W, strain bim1, hits give low values 0.991 | locus YER110C, hits give low values 0.984 | locus YER111C, strain swi4, hits give low values 0.985 | locus YER155C, strain BEM2 (second series), hits give low values 0.968 | locus YER155C, strain BEM2, hits give low values 0.988 | locus YER167W, strain BCK2, hits give low values 1.01 | locus YFR010W, strain ubp6, hits give low values 0.975 | locus YGL078C, strain dbp3, hits give low values 0.95 | locus YGL086W, strain mad1, hits give low values 0.997 | locus YGL167C, strain pmr1, hits give low values 0.974 | locus YGL173C, strain kem1, hits give low values 0.984 | locus YGL227W, strain vid30, hits give low values 0.995 | locus YGL240W, strain doc1, hits give low values 0.906 | locus YGL248W, strain PDE1, hits give low values 0.978 | locus YGL253W, strain hxk2, hits give low values 0.993 | locus YGR078C, strain PAC10, hits give low values 0.976 | locus YGR135W, strain pre9, hits give low values 0.925 | locus YGR252W, strain gcn5, hits give low values 0.926 | locus YHR013C, strain ard1, hits give low values 0.954 | locus YHR027C, strain rpn1, hits give low values 0.997 | locus YHR030C, strain SLT2, hits give low values 1.04 | locus YHR079C, strain IRE1 (second series), hits give low values 0.993 | locus YHR079C, strain IRE1, hits give low values 1.02 | locus YHR094C, strain hxt1, hits give low values 0.981 | locus YHR129C, strain ARP1, hits give low values 1.01 | locus YHR142W, strain chs7, hits give low values 1.02 | locus YHR200W, strain rpn10, hits give low values 0.96 | locus YIL066C, strain RNR3, hits give low values 1.01 | locus YIL073C, strain SPO22, hits give low values 0.806 | locus YIL125W, strain kgd1, hits give low values 1 | locus YIR030C, strain dcg1, hits give low values 0.989 | locus YJL092W, strain hpr5, hits give low values 1 | locus YJL095W, strain BCK1 (second series), hits give low values 1 | locus YJL095W, strain BCK1, hits give low values 0.988 and 1.05 | locus YJL115W, strain asf1, hits give low values 0.983 | locus YJL129C, strain trk1, hits give low values 0.995 | locus YJL134W, strain LCB3, hits give low values 1 | locus YJL154C, strain vps35, hits give low values 0.986 | locus YJL164C, strain tpk1, hits give low values 1.01 | locus YJL166W, strain qcr8, hits give low values 0.961 | locus YJL168C, strain set2, hits give low values 0.982 | locus YJL187C, strain SWE1 (second series), hits give low values 0.985 | locus YJL187C, strain SWE1, hits give low values 0.992

From PubChem BioAssay AID1159580 (chemical genetic matrix, 2015)
